Read-out in experiment [1]: Thyroid Hormone Responsive (THRSP), THRSP (gene 7069)
Briefly: LTEA_HepaRG_THRSP: Life Technologies and Expression Analysis (LTEA) Assay for Thyroid Hormone Responsive (THRSP) using HepaRG (AID 2283536; active = hit-call score of the fitted dose curve at least 0.9, where 1 is the maximum; inactive = score below 0.9). Conditions: mRNA level, 48 h; actives raise or lower the signal. An outline of the steps: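 THRSP transcript quantified by Fluidigm qRT-PCR against three housekeeping genes after 48 h chemical exposure of HepaRG cells in serum-free induction medium; eight-point half-log series, top 100 uM, 0.5% DMSO vehicle, duplicate wells.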

Read-out in experiment [2]: Cellular tumor antigen p53 (Homo sapiens) (UniProt P04637)
Briefly: LTEA_HepaRG_TP53: Life Technologies and Expression Analysis (LTEA) Assay for Tumor Protein P53 (TP53) using HepaRG (AID 2283537; active = hit-call score of the fitted dose curve at least 0.9, where 1 is the maximum; inactive = score below 0.9). Particulars: mRNA level, 48 h; actives raise or lower the signal. An outline of the steps:
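Gain or loss of TP53 mRNA signal is scored relative to 0.5% DMSO after 48 h chemical treatment of HepaRG liver cells, tested in duplicate at eight half-log concentrations up to 100 uM.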

Read-out in experiment [3]: UDP glucuronosyltransferase (UGT1A1), UGT1A1 (gene 54658)
Briefly: LTEA_HepaRG_UGT1A1: Life Technologies and Expression Analysis (LTEA) Assay for UDP glucuronosyltransferase (UGT1A1) using HepaRG (AID 2283538; active = hit-call score of the fitted dose curve at least 0.9, where 1 is the maximum; inactive = score below 0.9). Particulars: mRNA level, 48 h; actives raise or lower the signal. An outline of the steps: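 HepaRG, 48 h chemical exposure (top 100 uM, half-log 8-pt, 0.5% DMSO vehicle), duplicate wells; qRT-PCR (TaqMan, Fluidigm array) for UGT1A1 mRNA, housekeeping-normalized; bidirectional curve fit vs DMSO baseline.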

Read-out in experiment [4]: UDP glucuronosyltransferase (UGT1A6), UGT1A6 (gene 54578)
Briefly: LTEA_HepaRG_UGT1A6: Life Technologies and Expression Analysis (LTEA) Assay for UDP glucuronosyltransferase (UGT1A6) using HepaRG (AID 2283539; active = hit-call score of the fitted dose curve at least 0.9, where 1 is the maximum; inactive = score below 0.9). Conditions: mRNA level, 48 h; actives raise or lower the signal. An outline of the steps: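 HepaRG, 48 h post-plating switch to serum-free induction medium; chemical 48 h, 100 uM top, half-log x8, duplicate, 0.5% DMSO. Phenobarbital 1mM induction control. UGT1A6 mRNA by TaqMan qRT-PCR; gain/loss fit vs DMSO.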

Read-out in experiment [5]: X-box binding protein 1 (XBP1), XBP1 (gene 7494)
In words: LTEA_HepaRG_XBP1: Life Technologies and Expression Analysis (LTEA) Assay for X-box binding protein 1 (XBP1) using HepaRG (AID 2283540; active = hit-call score of the fitted dose curve at least 0.9, where 1 is the maximum; inactive = score below 0.9). Particulars: mRNA level, 48 h; actives raise or lower the signal. An outline of the steps: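 Transcript levels of XBP1, measured by qRT-PCR and normalised to three housekeeping genes, were fitted bidirectionally relative to 0.5% DMSO controls. Human HepaRG cells received eight-point half-log dilutions from 100 uM for 48 h.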

A short description of experiment [6]: LTEA_HepaRG_LDH_cytotoxicity: Cytotoxicity Assessment in the Life Technologies and Expression Analysis (LTEA) Assay (AID 2283563).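 As to AC50: LDH activity released into spent culture medium as a marker of cell death.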 The procedure, abridged: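 Cells were thawed and plated for 48 h. Medium was then replaced with serum-free induction medium. Chemicals (8 half-log points, maximum 100 uM, 0.5% DMSO) were added in duplicate for 48 h, after which spent medium was assayed for LDH.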

The nature of experiment [7]: ATG_XTT_Cytotoxicity: Cytotoxicity Assessment in the Attagene TRANS-FACTORIAL HepG2 Assay (AID 2283584). The procedure, abridged:
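Cells: human HepG2, transiently transfected with MRTU reporter constructs. Exposure 24 h. Readout: XTT, cell number. Baseline/neg ctrl DMSO; loss-of-signal scored.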

Experiment [8] can be described thus: TOX21_p53_BLA_p2_viability: Viability Assessment in the Tox21 HCT-116 p53 Agonism Beta-lactamase Assay, Phase 2 (AID 2283591).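 Also: compound exposure lasted 16 h at 37 °C; actives lower the ATP signal meaning cytotoxicity.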 An outline of the steps: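 Cytotoxicity readout: CellTiter-Glo ATP luminescence, 30 min at room temperature, after the beta-lactamase read. Cells were HCT116 exposed 16 h at 37C to compounds pin-transferred at 217-fold dilution from DMSO stocks.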

The target of experiment [9] is Cellular tumor antigen p53 (Homo sapiens) (UniProt P04637). Briefly: TOX21_p53_BLA_p2_ratio: Tox21 HCT-116 p53 Agonism Beta-lactamase Assay, Ratio, Phase 2 (AID 2283592). The procedure, abridged: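 Plated HCT116 p53-bla cells (4000/well) received compound after 5 h, then 16 h at 37C/5% CO2. CCF4-AM added, 2 h RT. Ratio of 460 to 530 nm emission taken as the p53 reporter signal.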
Chain of Cellular tumor antigen p53 (Homo sapiens) (P04637 whole entry, looked up): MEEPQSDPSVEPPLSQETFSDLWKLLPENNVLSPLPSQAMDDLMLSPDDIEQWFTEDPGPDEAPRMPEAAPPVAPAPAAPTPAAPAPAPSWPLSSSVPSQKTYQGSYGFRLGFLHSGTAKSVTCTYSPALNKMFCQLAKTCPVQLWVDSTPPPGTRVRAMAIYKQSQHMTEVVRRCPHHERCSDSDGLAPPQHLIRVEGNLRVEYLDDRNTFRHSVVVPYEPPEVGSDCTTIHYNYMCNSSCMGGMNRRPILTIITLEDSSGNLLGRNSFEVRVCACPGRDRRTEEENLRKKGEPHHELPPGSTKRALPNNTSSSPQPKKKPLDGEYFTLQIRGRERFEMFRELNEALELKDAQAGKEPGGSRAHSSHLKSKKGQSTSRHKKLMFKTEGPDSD

Experiment [10] can be described thus: TOX21_p53_BLA_p3_viability: Viability Assessment in the Tox21 HCT-116 p53 Agonism Beta-lactamase Assay, Phase 3 (AID 2283593).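 Also: cells exposed to compound for 16 h before reading.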 The procedure, abridged: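 Cellular ATP was quantified by CellTiter-Glo luminescence, read after 30 min at room temperature. Beforehand, HCT116 cells (4000/well) received compound 5 h post-seeding, 217-fold diluted from DMSO, then incubated 16 h at 37C.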

In experiment [11] the target is Cellular tumor antigen p53 (Homo sapiens) (UniProt P04637). Briefly: TOX21_p53_BLA_p3_ratio: Tox21 HCT-116 p53 Agonism Beta-lactamase Assay, Ratio, Phase 3 (AID 2283596). An outline of the steps: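 Cells were seeded at 4000/well, rested 5 h at 37C, then dosed with DMSO compound solutions (217-fold dilution) for 16 h. CCF4-AM substrate was loaded for 2 h at room temperature, and the 460/530 nm emission ratio was fitted for gain of signal versus DMSO.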

The target is the same in experiment [12]. In words: TOX21_p53_BLA_p5_ratio: Tox21 HCT-116 p53 Agonism Beta-lactamase Assay, Ratio, Phase 5 (AID 2283599). The procedure, abridged: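 Beta-lactamase reporter ratio (blue 460 nm over green 530 nm, 405 nm excitation) after 2 h CCF4-AM loading, in HCT-116 cells exposed 16 h at 37 C to compounds pinned at 217-fold dilution. Increases relative to DMSO baseline scored.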

Experiment [13] can be described thus: Tanguay_ZF_120hpf_MORT_legacy: (Legacy) Oregon State University Tanguay Lab 120 Hour Post-fertilization zebrafish Assay for Mortality (AID 2283633). The procedure, abridged: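 5D WT zebrafish, chorion removed 4 hpf; 1 embryo/well from 6 hpf; static exposure to 120 hpf, 28C, dark, sealed. Final DMSO 0.64%. Readout: binary mortality, brightfield, 24 + 120 hpf; DMSO as negative control.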

Experiment [14] is described as follows: Tanguay_ZF_120hpf_YSE_legacy: (Legacy) Oregon State University Tanguay Lab 120 Hour Post-fertilization zebrafish Assay for Yolk Sac Edema (AID 2283634). An outline of the steps: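 Dechorionate (pronase, 4 hpf) → place one 6 hpf embryo per well → static compound exposure, sealed and foil-covered, 28C, to 120 hpf → record yolk sac edema as present or absent. Final DMSO 0.64%.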

The nature of experiment [15]: Tanguay_ZF_120hpf_AXIS_legacy: (Legacy) Oregon State University Tanguay Lab 120 Hour Post-fertilization zebrafish Assay for Body Axis Malformation (AID 2283635). An outline of the steps: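 Chorion is removed with pronase at 4 hpf, then single 6 hpf embryos are dosed (final DMSO 0.64%) and held statically at 28C in sealed, foil-covered plates. At 120 hpf body axis malformation is recorded as present or absent.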

Experiment [16] can be described thus: Tanguay_ZF_120hpf_EYE_legacy: (Legacy) Oregon State University Tanguay Lab 120 Hour Post-fertilization zebrafish Assay for Eye Malformation (AID 2283636).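 Also: binary presence or absence of eye malformation scored by brightfield in 120 hpf larvae.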 The procedure, abridged: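 Binary brightfield scoring of eye defects at 120 hpf after static exposure from 6 hpf of single pronase-dechorionated wild-type embryos (28C, 0.64% DMSO). Non-mortality endpoints omitted where embryos died; fit vs DMSO.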

Experiment [17] can be described thus: Tanguay_ZF_120hpf_SNOU_legacy: (Legacy) Oregon State University Tanguay Lab 120 Hour Post-fertilization zebrafish Assay for Snout Malformation (AID 2283637). An outline of the steps: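 Binary snout-malformation call at 120 hpf in wild-type 5D embryos, chorion removed by pronase, under static exposure from 6 hpf at 28C (0.64% DMSO). Embryos dying by 24 or 120 hpf excluded.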

Experiment [18] is described as follows: TOX21_p53_BLA_p4_viability: Viability Assessment in the Tox21 HCT-116 p53 Agonism Beta-lactamase Assay, Phase 4 (AID 2283597).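 Also: hits lower the luminescence signal meaning cytotoxicity.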 The procedure, abridged:
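Readout: ATP luminescence (CellTiter-Glo), measured 30 min after reagent addition at RT. The reagent followed a 2 h CCF4-AM incubation, and the cells had been exposed to compound for 16 h at 37C.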

Experiment [19] addresses Cellular tumor antigen p53 (Homo sapiens) (UniProt P04637). In words: TOX21_p53_BLA_p4_ratio: Tox21 HCT-116 p53 Agonism Beta-lactamase Assay, Ratio, Phase 4 (AID 2283601). The procedure, abridged:
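Signal is the blue/green (460nm/530nm) ratio of cleaved versus uncleaved CCF4-AM substrate, read after 2 h substrate loading. Cells were HCT116 carrying the p53-responsive beta-lactamase reporter, dosed 16 h at 37C, 5% CO2; CellTiter-Glo measured in parallel.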

The nature of experiment [20]: TOX21_p53_BLA_p5_viability: Viability Assessment in the Tox21 HCT-116 p53 Agonism Beta-lactamase Assay, Phase 5 (AID 2283600). The procedure, abridged:
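Workflow: seed 4000 cells per well, wait 5 h, add compounds (DMSO, 217-fold dilution), incubate 16 h, load CCF4-AM 2 h, add CellTiter-Glo, read luminescence after 30 min.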

Each structure is given as a SMILES string. Records with an inconclusive call do not appear. Activity calls are given as the source filed them. The calls were made as follows, unless noted: active = hit-call score of the fitted dose curve at least 0.9, where 1 is the maximum; inconclusive = response in the unintended direction; inactive = score below 0.9.

For `CCCCCCCCCCCCCCCO`, the result in [1], in experiment [2], in experiment [3], in experiment [4], in [5] and in experiment [6] was inactive. Besides, the outcome in experiment [7], in experiment [8], in experiment [9], in experiment [10], in [11] and in experiment [12] was inactive. For the same compound, the compound was called inactive in experiment [13], in experiment [14], in experiment [15], in experiment [16] and in [17].
Consider `CC/C(=C\C(=N/O)C(N)=O)C(C)[N+](=O)[O-]` (stereo not given), for which the compound was called inactive in [1], in experiment [2], in experiment [3], in experiment [4], in experiment [5] and in experiment [6]. For the same compound, the call in experiment [7], in experiment [8], in experiment [11], in experiment [18], in experiment [12] and in experiment [19] was inactive. Besides, the compound was called inactive in [13], in [14], in experiment [15], in experiment [16] and in experiment [17].
In the case of `NC(=O)NO`, the compound was called inactive in experiment [1], in experiment [2], in experiment [3], in experiment [4], in [5] and in experiment [6]. In addition, the outcome in [7], in experiment [8], in experiment [9], in experiment [11], in [18] and in [12] was inactive. The outcome in experiment [19], in experiment [14], in [15], in [16] and in [17] was inactive.
Turning to `C=CC(=C)CCC=C(C)C`, the compound was called inactive in [1], in [2], in [3], in [4], in [5] and in experiment [6]. The outcome in [7], in experiment [8], in experiment [9], in experiment [11], in experiment [18] and in experiment [12] was inactive. The outcome in [19], in experiment [13], in [14], in experiment [15] and in experiment [17] was inactive.
As for `Cc1ccc(C)c(O)c1`, the compound was called inactive in experiment [1], in experiment [2], in experiment [3], in experiment [4], in experiment [5] and in experiment [6]. Moreover, the compound was called inactive in experiment [7], in experiment [9], in experiment [10], in [11], in experiment [12] and in [19]. The call in [13], in experiment [14], in [15] and in experiment [17] was inactive.
Turning to `CCOC(=O)CC(CC(=O)OCC)(OC(C)=O)C(=O)OCC`, the call in experiment [1], in experiment [2], in experiment [3], in [4], in [5] and in experiment [6] was inactive. For the same compound, the compound was classed as inactive in experiment [7], in [9], in experiment [10], in experiment [13], in experiment [14] and in experiment [15]. For the same compound, the call in experiment [17] was inactive.
As to `CCCN(C1CCN(C(=O)C2CCNCC2)CC1)[C@@H]1CCc2ccc(OC)cc2C1`, the concentration at half-maximal activity (AC50) in experiment [1] was 80.1 µM (active); in experiment [3], 69.3 µM (active); in [4], 81 µM (active); in [5] it was 28.2 µM (active); in experiment [6], 76.1 µM (active). In addition, the result in experiment [2], in experiment [7], in [8], in experiment [9], in [10] and in [11] was inactive. Moreover, the outcome in experiment [20], in experiment [19], in experiment [14], in experiment [15] and in experiment [17] was inactive.
In the case of `CCOC(=O)c1ccc(C2CCC(NC[C@H](O)COc3ccc(O)c(NS(C)(=O)=O)c3)CC2)cc1` (stereo not given in full), the compound was classed as inactive in experiment [1], in experiment [2], in experiment [3], in [4], in experiment [5] and in [6]. Also, the call in [10], in experiment [11], in experiment [12], in experiment [13], in experiment [14] and in experiment [15] was inactive. Further, the compound was called inactive in experiment [17]. The concentration at half-maximal activity (AC50) in experiment [8] was 70.1 µM (active); in [9] it was 80.4 µM (active); in experiment [18] it was 60.2 µM (active); in experiment [19] it was 84 µM (active).

As usually defined, the AC50 is the midpoint of the concentration-response curve, whichever way the signal moves.

The values are drawn from PubChem BioAssay (EPA / NIEHS).
